Sampled rows, rich in hits. Any-hit rate of the full collection: about 0.91%.
WRN inhibitor: blocks human WRN helicase. Q14191. WRN helicase unwinding, fluorescent forked duplex, kinetic. Potency, µM (titrated, usually from 114 µM), without a hit: at the top dose activity change, negative = inhibition, most hits filed as inhibitors. 0.46% of 360,000 active. AID 651768; also: nearly all actives have a fitted effect of over 55% in size
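Enzyme (20 nM final) and test compound sit together 15 min at room temperature before substrate addition. Substrate is a single-forked duplex oligonucleotide (100 nM) labelled with fluorophore and quencher, with 2 mM ATP; helicase unwinding raises red fluorescence, read kinetically.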
APE1 inh: APE1 (human) endonuclease inhibition. recombinant APE1, TAMRA/BHQ-2 abasic DNA cleavage fluorescence. P27695. 0.35% of 350,000 active. AID 2517. Potency, µM (titrated, usually from 65.8 µM), without a hit: at the highest dose activity change, negative = inhibition, hits mostly inhibitors;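 also: plate controls were vehicle for no effect and reference inhibitor for full effect; nearly all actives have a fitted effect of over 55% in size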
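Activity was derived from the fluorescence gain between first and third kinetic reads (60 s intervals, ex 525/em 598 nm) after 50 nM THF-abasic TAMRA/BHQ-2 duplex was added to 0.75 nM APE1 preincubated 15 min with compound.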
TRb SRC2 PPI: disrupts binding of human TR beta to SRC2; TRbeta-SRC2 peptide binding, fluorescence polarization; receptor liganded with 1 µM T3; Potency, µM (titrated, usually from 106 µM), for inactives: at the highest dose activity change, negative = inhibition, actives largely listed as inhibitors; 0.065% of 280,000 active;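 also: plate controls were bound peptide for no effect and peptide without receptor for full effect; nearly all actives have a fitted effect of over 50% in size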
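Compounds were added to 0.6 uM TRb ligand-binding domain and 20 nM Texas Red-labeled SRC2 peptide in Tris buffer containing 1 uM T3, incubated 5 hr at ambient temperature, then read by fluorescence polarization.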
RECQ1 helicase: inhibitors of human RECQ1 DNA helicase; P46063; RECQ1 DNA unwinding, red fluorescence kinetic read; Potency, µM (top dose mostly 57.3 µM), for inactives: at the highest dose activity, negative = inhibition, actives largely listed as inhibitors; 0.54% of 240,000 active;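 also: plate controls were vehicle for no effect and no enzyme for full effect; nearly all actives have a fitted effect of over 30% in size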
Target sequence (P46063 whole entry, looked up): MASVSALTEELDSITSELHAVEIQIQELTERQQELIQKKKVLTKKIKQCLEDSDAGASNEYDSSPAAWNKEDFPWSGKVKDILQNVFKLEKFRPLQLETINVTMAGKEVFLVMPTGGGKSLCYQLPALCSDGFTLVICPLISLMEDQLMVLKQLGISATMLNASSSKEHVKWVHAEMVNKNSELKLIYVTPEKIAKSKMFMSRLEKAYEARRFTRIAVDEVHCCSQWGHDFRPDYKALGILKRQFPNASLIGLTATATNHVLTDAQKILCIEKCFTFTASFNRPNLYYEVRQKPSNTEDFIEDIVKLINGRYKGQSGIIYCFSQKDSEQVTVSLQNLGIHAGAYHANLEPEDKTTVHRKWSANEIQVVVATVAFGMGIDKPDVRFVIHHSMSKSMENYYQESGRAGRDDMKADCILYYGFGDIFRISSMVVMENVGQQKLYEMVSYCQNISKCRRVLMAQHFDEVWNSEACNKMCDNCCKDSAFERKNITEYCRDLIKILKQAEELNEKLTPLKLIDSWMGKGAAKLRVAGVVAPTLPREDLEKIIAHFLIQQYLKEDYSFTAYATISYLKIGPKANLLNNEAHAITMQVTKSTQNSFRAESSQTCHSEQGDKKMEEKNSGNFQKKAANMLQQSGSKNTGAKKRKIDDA
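50 nM RECQ1T1 preincubated 15 min with compound in Tris pH 8.0 buffer with MgCl2, DTT, Tween-20 and 2.5 ug/ml poly(dI-dC); started with 200 nM TAMRA/BHQ-2 forked duplex and 2 mM ATP. Unwinding read as fluorescence (525/598 nm), two reads 2 h apart.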
BLM inh: Bloom syndrome helicase (human) inhibition | P54132 | recombinant BLM DNA unwinding, fluorescence dequenching | Potency, µM (doses to about 56.1 µM), inactives show at the top dose activity change, negative = inhibition, usual class: inhibitors | 0.2% of 350,000 active | AID 2528;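 also: plate controls were vehicle for no effect and no enzyme for full effect; nearly all actives have a fitted effect of over 35% in size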
TR SRC2 fluor cs: alters Texas Red total fluorescence, flagging assay interference | TRb/SRC2 Texas Red total fluorescence interference | Potency, µM (titrated, usually from 106 µM), without a hit: top-dose fluorescence change, negative = quenching | 0.29% of 280,000 active; active = well fitted curve in either direction with a large enough effect; inconclusive = small, poorly fitted or top-dose-only effect
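Flags fluorescent or light-absorbing compounds by total fluorescence, S + 2P, at 555 nm excitation and 632 nm emission. Mixture: 20 nM Texas Red SRC2 peptide, 0.6 uM human TRb LBD, 1 uM T3, 5% DMSO; compound exposure 5 h at ambient temperature.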
Numbers without * were called inactive; i = inactive; ? = inconclusive; · = no result shown; ! = a repeat was not active; [ ] = remark or other dose. Unless noted, calls follow the shape of the dose curve; as a rule, active = well fitted curve in the direction sought with a large enough effect; inconclusive = small, poorly fitted or top-dose-only effect, or another doubt; inactive = no such curve, though single readings can be large; an effect the other way counts as inactive or inconclusive. Unless noted, % is scaled to controls: 0 for no effect and ±100 for the full control effect; potency is read from the fitted curve at half-maximal effect.

SMILES	WRN inhibitor	APE1 inh	TRb SRC2 PPI	RECQ1 helicase	BLM inh	TR SRC2 fluor cs
O=C(OC1CCN(CCCl)CC1)C(c1ccccc1)c1ccccc1	0%	3%	35µM*	i	·	0%
Cc1ccc(/C=C2/C(=O)NC(=O)N(CCc3ccc(F)cc3)C2=O)o1	50µM*	6%	9%	-12%	-2%	10%
CN1C(=O)/C(=C\N2CCc3ccccc32)C(=O)NC1=S	50µM*	10%	?	i	-20%	4%
CCOc1cc(/C=C2/C(=O)NC(=O)N(c3ccc(CC)cc3)C2=O)ccc1OC(=O)c1cccs1	50µM*	-2%	-3%	i	-1%	2%
O=C1NC(=O)N(CCc2ccc(F)cc2)C(=O)/C1=C/c1cccs1	32µM*	-9%	7%	-2%	-7%	-2%
CC(=O)O[C@H]1C(=O)[C@@]2(C)C([C@H](OC(=O)c3ccccc3)[C@]3(O)C[C@H](OC(=O)[C@H](O)[C@@H](NC(=O)c4ccccc4)c4ccccc4)C(C)=C1C3(C)C)[C@]1(OC(C)=O)CO[C@@H]1C[C@@H]2OC(=O)[C@H](C)NC(=O)c1ccc(-c2c3ccc(=O)cc-3oc3cc(O)ccc23)c(C(=O)O)c1 (stereo not given in full)	·	3.2µM*	-1%[11.2 µM]	3.2µM*	3.2µM*	20%[11.2 µM]
O=C(Nc1cccc(C(=O)Nc2cc(C(=O)Nc3ccc([S+](=O)([O-])[O-])c4cc([S+](=O)([O-])[O-])cc(SOOO)c34)ccc2F)c1)Nc1cccc(C(=O)Nc2cc(C(=O)Nc3ccc([S+](=O)([O-])[O-])c4cc([S+](=O)([O-])[O-])cc([S+](=O)([O-])[O-])c34)ccc2F)c1	·	2.8µM*	28%	11µM*	126%	-2%
COC(=O)C1=Nc2ccccc2/C1=C\c1c(O)n(-c2ccc(Br)cc2)c(=O)[nH]c1=O	50µM*	34%	0%	5%	-5%	-2%
CCC(C)(NC(=O)c1cc(Cl)c(C)c(Cl)c1)C(=O)CCl (stereo not given)	·	·	2%[201 µM]	·	·	-3%[201 µM]
[O]=[Cr](=[O])([OH])[O][Cr](=[O])(=[O])[OH]	·	25µM*!	-4%	13µM*	1µM*	?
Cc1ccc(/C=C2\C(=O)NC(=O)N(CC3CCCO3)C2=O)s1 (stereo not given)	-20%	?	-9%	2%	-6%	-6%
CC(=O)NC1N=C(C)N(c2ccccc2)C1=O (stereo not given)	-19%	-3%	32µM*	-5%	4%	1%
COc1ccc(N2C(=O)/C(=C/c3cccs3)C(=O)NC2=S)cc1	45µM*	-4%	17%	14%	0%	9%
O=Cc1cccc(Oc2ccccc2)c1	·	·	5%[201 µM]	·	·	-5%[201 µM]
O=c1[nH]c(=S)n(-c2ccccc2)c(O)c1/C=N/N1CCCCC1c1cccnc1 (stereo not given)	79µM*	?	?	25µM*	-5%	30%
O=C(O)C(F)(F)C(F)(F)C(F)(F)C(F)(F)C(F)(F)F	·	·	-2%[201 µM]	·	·	1%[201 µM]
CN(C)C1C(=O)C(C(N)=O)C(=O)C2(O)C(=O)C3C(=O)c4c(O)cccc4C(C)(O)C3C(O)C12 (stereo not given)	·	·	18%	i	-5%	28µM*[quencher]
C[CH2][Hg][S]c1ccccc1C(=O)O	-6%[11.6 µM]	20%	-10%[201 µM]	17%	-9%	-4%[201 µM]
Cc1nccc2c1[nH]c1ccc(Br)cc12	-10%	-5%	·	·	·	·
CCN(CC)c1ccc(/C=C/[N+](=O)[O-])cc1	-20%	-5%	-10%	-11%	-6%	-2%
O=C1NC(=O)N(Cc2ccco2)C(=O)/C1=C\c1cccn1CCOc1ccc(Cl)cc1	50µM*	-9%	1%	?	-21%	-7%
O=C(Nc1ccc2ccccc2c1)c1nn(C23CC4CC(CC(C4)C2)C3)cc1Br	-13%	4.5µM*	2%	-8%	1%	-1%
ClC1=C(Cl)[C@@]2(Cl)[C@H]3C[C@@H](Cl)[C@H](Cl)[C@H]3[C@@]1(Cl)C2(Cl)Cl	·	·	-7%[201 µM]	·	·	-2%[201 µM]
O=C1NCCN1Cc1ccc(Cl)nc1	·	·	1%[201 µM]	·	·	-1%[201 µM]
CON=C(C(=O)OC)c1ccccc1CO/N=C(\C)c1cccc(C(F)(F)F)c1	·	·	2%[201 µM]	·	·	4%[201 µM]
SMILES	WRN inhibitor	APE1 inh	TRb SRC2 PPI	RECQ1 helicase	BLM inh	TR SRC2 fluor cs
CC(=O)[O-].CC(=O)[O-].O.O.[Cd+2]	·	0.79µM*	2%	-22%	·	1%
O=C1NC(=S)NC(=O)C1=Cc1ccc2c(c1)CCN2CCCCl	56µM*	18µM*	2%	?	16µM*	-4%
Cl.Cl.Cl.Cl.Cl.Cl.N.N.N.N.NNNNN.NNNNN.O.O.[Ru].[Ru].[Ru]	·	-3%	-14%	13µM*	25µM*	-4%
COc1nn(C(=O)NS(=O)(=O)c2ccccc2OC(F)(F)F)c(=O)n1C	·	·	0%[201 µM]	·	·	-1%[201 µM]
CC1(C)[C@H](C(=O)O[C@H](C#N)c2cccc(Oc3ccccc3)c2)[C@@H]1/C=C(\Cl)C(F)(F)F	·	·	3%[201 µM]	·	·	1%[201 µM]
CCOC(=O)c1c(-n2c(C)cc(C=C3C(=O)NC(=S)NC3=O)c2C)sc2c1CCCC2	56µM*	-12%	5%	?	?	7%
O=C1NC(=O)N(Cc2ccc(F)cc2)C(=O)/C1=C\c1ccc(N2CCCC2)cc1	?	-3%	20%	-28%	-27%	18%
CC(C)COP(=O)(OCC(C)C)OCC(C)C	·	·	2%[201 µM]	·	·	-1%[201 µM]
COc1ccc2c(c1)[nH]c1c(C)nccc12	8%	7.9µM*!	-3%	3%	91%	-1%
O=C1NC(=O)N(CCc2ccc(F)cc2)C(=O)/C1=C/c1ccco1	35µM*	10µM*	22%	28µM*	-20%	12%
COc1ccc(/C=C2/C(=O)N(Cc3ccco3)C(=O)N(C(C)C)C2=O)cc1	-33%[11.6 µM]	22µM*	?	25µM*	-22%	-30%
COc1ccc(/C=C2\C(=O)NC(=O)N(Cc3ccccc3)C2=O)c(OC)c1OC	-6%	3%	-6%	i	-7%	1%
CC(c1ccc(O)cc1)(c1ccc(O)cc1)c1ccc(O)cc1	·	·	5%[201 µM]	·	·	-3%[201 µM]
O=c1c2ccccc2nc(/C=C/c2ccc(O)cc2)n1-c1ccc(O)cc1	-9%	26%	·	·	-9%	·
CSC(=O)c1c(C(F)F)nc(C(F)(F)F)c(C(=O)SC)c1CC(C)C	·	·	1%[201 µM]	·	·	1%[201 µM]
